This note sets out measurements from PubChem BioAssay (EPA / NIEHS).

In assay [1] the target is Paired box protein Pax-6 (Homo sapiens) (UniProt P26367). Description: ATG_Pax6_CIS: Attagene CIS-FACTORIAL HepG2 Assay for human Paired Box 6 (PAX6) (AID 2282956). Particulars: HepG2 CIS-FACTORIAL PAX6 reporter transcription, RNA readout; actives raise or lower the signal. In short, it runs like this:
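Multiplexed cis-reporter HepG2 system; 24 h treatment; reporter mRNA read by RT-PCR/CE fluorescence; bidirectional fit vs DMSO.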

Assay [2] in a line: ATG_PXRE_CIS: Attagene CIS-FACTORIAL HepG2 Assay for human Pregnane X Receptor Element (PXRE) (AID 2282957). To be noted: HepG2 Attagene CIS-FACTORIAL PXRE reporter, mRNA; actives raise or lower the signal. In short, it runs like this: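 Transfect HepG2 with MRTUs (cis promoter elements); dose chemical, incubate 24 h; isolate RNA, RT with oligo(dT), PCR, 6-FAM label, HpaI cut, CE. Gain/loss fit vs DMSO.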

Assay [3] can be described thus: ATG_RORE_CIS: Attagene CIS-FACTORIAL HepG2 Assay for human RAR-related Orphan Receptor Element (RORE) (AID 2282959). Particulars: HepG2 Attagene cis-factorial RORE reporter, mRNA; actives raise or lower the signal. In short, it runs like this: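 Cells were HepG2 carrying transfected cis-regulated reporter constructs, dosed for 24 hours. Total RNA was reverse-transcribed and reporter cDNA amplified, fluorescently labeled and sized by capillary electrophoresis. Activity was fitted bidirectionally relative to DMSO.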

Assay [4] in a line: ATG_Sox_CIS: Attagene CIS-FACTORIAL HepG2 Assay for human SRY-box transcription factor (SOX) (AID 2282960). Particulars: HepG2 Attagene cis-factorial SOX reporter, mRNA; actives raise or lower the signal. In short, it runs like this: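 Transient MRTU transfection of HepG2; 24 h compound incubation; TriZol RNA, oligo(dT) RT, PCR, 6-FAM primer extension, HpaI cut, CE. Bidirectional fit, DMSO = baseline.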

The target of assay [5] is Transcription factor Sp1 (Homo sapiens) (UniProt P08047). Nature of the assay: ATG_Sp1_CIS: Attagene CIS-FACTORIAL HepG2 Assay for human Specificity Protein 1 (Sp1) (AID 2282961). To be noted: HepG2 Sp1 cis-reporter transcription, actives raise or lower the signal. In short, it runs like this:
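Endogenous Sp1 activity was gauged in human liver HepG2 cells bearing transfected reporter units under a cis-regulating promoter. After 24 h dosing, reporter mRNA was quantified by RT-PCR with capillary electrophoresis, and activity fitted bidirectionally versus DMSO.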

A short description of assay [6]: ATG_SREBP_CIS: Attagene CIS-FACTORIAL HepG2 Assay for human Sterol Regulatory Element Binding (SREBP) (AID 2282962). Particulars: HepG2 Attagene cis-factorial SREBP reporter, mRNA; actives raise or lower the signal. In short, it runs like this: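 mRNA induction of transfected cis-promoter reporters in HepG2 cells, 24 h post-dose. Detection: RT-PCR with 6-FAM-labelled products, HpaI digest, capillary electrophoresis. DMSO served as negative control and baseline.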

Assay [7] can be described thus: ATG_TA_CIS: Attagene CIS-FACTORIAL HepG2 Assay for human TA Basal Promoter (AID 2282964). Particulars: HepG2 Attagene CIS-factorial TA basal promoter reporter; actives raise or lower the signal. In short, it runs like this: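 Background-control readout: TA basal promoter reporter mRNA, fitted in both directions relative to DMSO. Measured by RT-PCR and capillary electrophoresis 24 hours after treating HepG2 human liver cells transiently carrying multiplexed cis-regulated reporter constructs.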

Assay [8] in a line: ATG_TCF_b_cat_CIS: Attagene CIS-FACTORIAL HepG2 Assay for human T-Cell-Factor with beta-catenin (TCF/b-cat) (AID 2282965). Particulars: HepG2 TCF/beta-catenin cis-reporter transcription, actives raise or lower the signal. In short, it runs like this:
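Using capillary electrophoresis as the read-out, labelled reporter cDNA fragments from transiently transfected HepG2 were sized and quantified. Exposure lasted 24 hours; activity in either direction was referenced to DMSO.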

The nature of assay [9]: ATG_TAL_CIS: Attagene CIS-FACTORIAL HepG2 Assay for human TAL Basal Promoter (AID 2282966).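 Further: background control endpoint measuring basal TAL promoter reporter mRNA not a specific factor.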 Particulars: HepG2 Attagene cis-factorial TAL promoter reporter; actives raise or lower the signal. In a few lines: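 Fluorescence of labelled reporter cDNA fragments, resolved by capillary electrophoresis, gave the readout. Human HepG2 liver cells carried transiently transfected cis-element reporter units and were treated for 24 hours; activity was fitted bidirectionally against DMSO.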

Assay [10] is described as follows: ATG_TGFb_CIS: Attagene CIS-FACTORIAL HepG2 Assay for human Transforming Growth Factor (TGF) (AID 2282967). To be noted: HepG2 Attagene CIS TGFb reporter, mRNA transcription; actives raise or lower the signal. In short, it runs like this: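 Endogenous TGFB1-linked transcription factor activity read as reporter mRNA via RT-PCR and capillary electrophoresis, 24 h after dosing transiently transfected HepG2 cells. Gain or loss of signal fitted relative to DMSO.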

For assay [11], the target named is Estrogen receptor (Homo sapiens) (UniProt P03372). Description: ATG_ERa_TRANS: Attagene TRANS-FACTORIAL HepG2 Assay for human Estrogen Receptor alpha (ERa) (AID 2282970; active means hit-call score of the fitted dose curve at least 0.9, where 1 is the maximum). Particulars: HepG2 Attagene TRANS ERa GAL4 reporter, mRNA. In short, it runs like this:
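Human liver HepG2, transient transfection of multiple GAL4-UAS reporter units; TRANS format (exogenous NR-Gal4 chimera). 24 h dosing. Readout: reporter mRNA, RT-PCR, 6-FAM primer extension, HpaI digest, capillary electrophoresis. Positive direction vs DMSO.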

In assay [12] the target is X-box-binding protein 1 (Homo sapiens) (UniProt P17861). Nature of the assay: ATG_Xbp1_CIS: Attagene CIS-FACTORIAL HepG2 Assay for human X-box Binding Protein 1 (XBP1) (AID 2282972). Particulars: HepG2 XBP1 cis-element reporter, Attagene multiplex; actives raise or lower the signal. In short, it runs like this:
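Fluorescence-labelled cDNA fragments from reporter transcripts, separated by capillary electrophoresis, give the signal. Source: HepG2 cells transfected with promoter-driven reporter units, harvested 24 h post-dose. DMSO served as reference for bidirectional curve fitting.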

A short description of assay [13]: ATG_GAL4_TRANS: Attagene TRANS-FACTORIAL HepG2 Assay for GAL4 (Internal Marker) (AID 2282976; active means hit-call score of the fitted dose curve at least 0.9, where 1 is the maximum). Particulars: HepG2 Attagene TRANS GAL4 internal marker reporter. In short, it runs like this: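 First, HepG2 cells were transfected with reporter units under GAL4-UAS control. Next, they were treated with chemical for 24 h. Finally, RNA was reverse-transcribed, PCR-amplified, FAM-labelled and resolved by capillary electrophoresis, with induction scored against DMSO.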

For assay [14], the target named is Signal transducer and activator of transcription 3 (Homo sapiens) (UniProt P40763). Description: ATG_STAT3_CIS: Attagene CIS-FACTORIAL HepG2 Assay for human Signal Transducer and Activator of Transcription 3 (STAT3) (AID 2282963). Particulars: HepG2, Attagene cis-factorial STAT3 reporter transcription; actives raise or lower the signal. In a few lines: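 HepG2 cells transiently transfected with cis-element-driven multiple reporter transcription units; after 24 h chemical exposure, reporter mRNA measured by RT-PCR, 6-FAM primer-extension labelling, HpaI digestion and capillary electrophoresis. Bidirectional fitting versus DMSO baseline.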

Assay [15] can be described thus: ATG_VDRE_CIS: Attagene CIS-FACTORIAL HepG2 Assay for human Vitamin D Receptor Element (VDRE) (AID 2282968). To be noted: HepG2 VDRE cis-reporter transcription, actives raise or lower the signal. In short, it runs like this:
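HepG2 cells transiently transfected with cis-element reporter units, dosed 24 h; reporter mRNA measured by RT-PCR, 6-FAM labeling, HpaI digestion and capillary electrophoresis. Activity fitted bidirectionally against DMSO baseline.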

For assay [16], the target named is Steroid hormone receptor ERR1 (Homo sapiens) (UniProt P11474). Description: ATG_ERRa_TRANS: Attagene TRANS-FACTORIAL HepG2 Assay for human Estrogen-Related Receptor alpha (ERRa) (AID 2282971; active means hit-call score of the fitted dose curve at least 0.9, where 1 is the maximum). To be noted: HepG2 Attagene TRANS reporter, ERRa transactivation. In short, it runs like this:
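Reporter transcript induction was quantified by RT-PCR and capillary electrophoresis of FAM-labelled, HpaI-cut products after 24 h treatment of HepG2 cells carrying transiently transfected GAL4-UAS reporter units and an exogenous ERRa-Gal4 fusion; activity scored as increase over DMSO.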

A short description of assay [17]: ATG_M_19_TRANS: Attagene TRANS-FACTORIAL HepG2 Assay for M19 Transcription Factor (Internal Marker) (AID 2282974; active means hit-call score of the fitted dose curve at least 0.9, where 1 is the maximum). To be noted: HepG2 Attagene TRANS-FACTORIAL M19 internal marker reporter. In a few lines:
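Cells: human HepG2, transiently transfected with multiplexed reporter transcription units. Exposure: 24 h. Detection: RT-PCR of reporter mRNA with capillary electrophoresis. Analysis: gain-of-signal vs DMSO.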

The target of assay [18] is Nuclear receptor subfamily 1 group I member 3 (Homo sapiens) (UniProt Q14994). Nature of the assay: ATG_CAR_TRANS: Attagene TRANS-FACTORIAL HepG2 Assay for human Constitutive Androstane Receptor (CAR) (AID 2282969; active means hit-call score of the fitted dose curve at least 0.9, where 1 is the maximum;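 further: activators raise reporter mRNA above DMSO so AC50 marks induction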). Particulars: HepG2 Attagene TRANS-FACTORIAL CAR reporter. In short, it runs like this:
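HepG2 cells transiently transfected with multiplexed GAL4-UAS reporter units expressing chimeric NR-Gal4 proteins; compound exposure 24 h. Reporter mRNA measured by RT-PCR, 6-FAM labelling, HpaI digestion and capillary electrophoresis; gain-of-signal fitted against DMSO baseline.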

Results filed as inconclusive are left out. Activity calls are given as the source filed them. How the source made its calls, unless noted: active means hit-call score of the fitted dose curve at least 0.9, where 1 is the maximum; inactive means score below 0.9.

Paired box protein Pax-6 (Homo sapiens), sequence (P26367 whole entry, looked up): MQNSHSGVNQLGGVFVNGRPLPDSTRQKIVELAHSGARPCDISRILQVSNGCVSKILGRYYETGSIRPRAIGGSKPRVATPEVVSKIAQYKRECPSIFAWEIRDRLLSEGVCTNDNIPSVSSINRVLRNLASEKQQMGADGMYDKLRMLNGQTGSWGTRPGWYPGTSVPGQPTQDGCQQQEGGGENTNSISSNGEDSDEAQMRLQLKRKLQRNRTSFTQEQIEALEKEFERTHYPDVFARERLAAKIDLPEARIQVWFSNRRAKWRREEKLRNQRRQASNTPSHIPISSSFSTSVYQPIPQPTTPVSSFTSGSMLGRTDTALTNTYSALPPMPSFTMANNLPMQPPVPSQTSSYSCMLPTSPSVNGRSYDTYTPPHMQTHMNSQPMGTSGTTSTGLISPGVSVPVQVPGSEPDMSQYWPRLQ
X-box-binding protein 1 (Homo sapiens), sequence (P17861 whole entry, looked up, the tested form may be a part): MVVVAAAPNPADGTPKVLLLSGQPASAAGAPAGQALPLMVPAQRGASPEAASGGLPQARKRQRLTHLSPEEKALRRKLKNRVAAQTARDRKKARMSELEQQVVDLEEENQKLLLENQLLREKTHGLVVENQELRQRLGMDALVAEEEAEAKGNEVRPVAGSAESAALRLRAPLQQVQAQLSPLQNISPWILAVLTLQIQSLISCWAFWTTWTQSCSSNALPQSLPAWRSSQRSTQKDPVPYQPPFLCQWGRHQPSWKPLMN
Estrogen receptor (Homo sapiens), sequence (P03372 whole entry, looked up, the tested form may be a part): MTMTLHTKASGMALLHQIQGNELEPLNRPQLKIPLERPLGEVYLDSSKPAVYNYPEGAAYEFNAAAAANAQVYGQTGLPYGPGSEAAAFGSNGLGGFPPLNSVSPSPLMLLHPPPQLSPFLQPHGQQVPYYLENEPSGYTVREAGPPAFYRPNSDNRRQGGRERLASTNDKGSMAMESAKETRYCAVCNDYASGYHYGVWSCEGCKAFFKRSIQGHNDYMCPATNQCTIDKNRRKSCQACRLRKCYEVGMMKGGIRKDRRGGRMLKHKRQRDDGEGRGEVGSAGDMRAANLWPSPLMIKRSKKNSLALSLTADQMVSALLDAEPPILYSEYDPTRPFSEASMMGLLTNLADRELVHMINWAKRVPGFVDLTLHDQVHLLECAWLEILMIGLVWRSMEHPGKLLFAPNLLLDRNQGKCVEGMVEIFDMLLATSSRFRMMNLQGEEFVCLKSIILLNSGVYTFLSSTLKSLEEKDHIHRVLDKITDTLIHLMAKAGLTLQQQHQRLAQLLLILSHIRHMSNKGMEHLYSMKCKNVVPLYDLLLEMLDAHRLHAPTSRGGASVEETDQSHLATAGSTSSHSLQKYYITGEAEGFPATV
Transcription factor Sp1 (Homo sapiens), sequence (P08047 whole entry, looked up): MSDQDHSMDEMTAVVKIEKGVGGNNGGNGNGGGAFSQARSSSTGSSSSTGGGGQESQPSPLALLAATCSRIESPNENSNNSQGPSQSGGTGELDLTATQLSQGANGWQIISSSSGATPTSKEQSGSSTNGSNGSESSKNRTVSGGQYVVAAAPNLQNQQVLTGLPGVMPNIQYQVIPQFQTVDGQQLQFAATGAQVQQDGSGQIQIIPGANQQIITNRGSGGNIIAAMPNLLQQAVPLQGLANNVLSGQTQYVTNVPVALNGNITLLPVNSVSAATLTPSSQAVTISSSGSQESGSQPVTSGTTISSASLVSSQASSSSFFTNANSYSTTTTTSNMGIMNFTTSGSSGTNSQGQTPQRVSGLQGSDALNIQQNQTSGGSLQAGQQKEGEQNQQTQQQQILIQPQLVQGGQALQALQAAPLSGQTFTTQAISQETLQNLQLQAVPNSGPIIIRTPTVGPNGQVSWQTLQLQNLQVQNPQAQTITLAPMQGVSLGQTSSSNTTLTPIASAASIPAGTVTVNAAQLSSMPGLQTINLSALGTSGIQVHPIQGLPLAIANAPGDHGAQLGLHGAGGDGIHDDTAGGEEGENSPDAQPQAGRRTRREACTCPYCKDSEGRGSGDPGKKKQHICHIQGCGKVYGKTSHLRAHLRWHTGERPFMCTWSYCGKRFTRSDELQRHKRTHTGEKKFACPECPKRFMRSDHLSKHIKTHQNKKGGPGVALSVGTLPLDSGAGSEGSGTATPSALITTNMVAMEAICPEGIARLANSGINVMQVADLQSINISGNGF
Steroid hormone receptor ERR1 (Homo sapiens), sequence (P11474 whole entry, looked up, the tested form may be a part): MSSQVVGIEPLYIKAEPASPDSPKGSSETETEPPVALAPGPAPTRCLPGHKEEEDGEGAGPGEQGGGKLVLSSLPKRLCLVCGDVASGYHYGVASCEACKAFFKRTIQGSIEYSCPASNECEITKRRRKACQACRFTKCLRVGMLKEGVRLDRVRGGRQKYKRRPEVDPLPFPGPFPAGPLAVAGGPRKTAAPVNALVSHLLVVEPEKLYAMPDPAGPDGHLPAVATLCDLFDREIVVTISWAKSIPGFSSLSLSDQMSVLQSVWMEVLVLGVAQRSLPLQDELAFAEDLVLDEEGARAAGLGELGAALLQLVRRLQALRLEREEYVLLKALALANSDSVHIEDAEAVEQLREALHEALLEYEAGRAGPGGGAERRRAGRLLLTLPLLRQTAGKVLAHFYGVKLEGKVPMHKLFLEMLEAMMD
Signal transducer and activator of transcription 3 (Homo sapiens), sequence (P40763 whole entry, looked up): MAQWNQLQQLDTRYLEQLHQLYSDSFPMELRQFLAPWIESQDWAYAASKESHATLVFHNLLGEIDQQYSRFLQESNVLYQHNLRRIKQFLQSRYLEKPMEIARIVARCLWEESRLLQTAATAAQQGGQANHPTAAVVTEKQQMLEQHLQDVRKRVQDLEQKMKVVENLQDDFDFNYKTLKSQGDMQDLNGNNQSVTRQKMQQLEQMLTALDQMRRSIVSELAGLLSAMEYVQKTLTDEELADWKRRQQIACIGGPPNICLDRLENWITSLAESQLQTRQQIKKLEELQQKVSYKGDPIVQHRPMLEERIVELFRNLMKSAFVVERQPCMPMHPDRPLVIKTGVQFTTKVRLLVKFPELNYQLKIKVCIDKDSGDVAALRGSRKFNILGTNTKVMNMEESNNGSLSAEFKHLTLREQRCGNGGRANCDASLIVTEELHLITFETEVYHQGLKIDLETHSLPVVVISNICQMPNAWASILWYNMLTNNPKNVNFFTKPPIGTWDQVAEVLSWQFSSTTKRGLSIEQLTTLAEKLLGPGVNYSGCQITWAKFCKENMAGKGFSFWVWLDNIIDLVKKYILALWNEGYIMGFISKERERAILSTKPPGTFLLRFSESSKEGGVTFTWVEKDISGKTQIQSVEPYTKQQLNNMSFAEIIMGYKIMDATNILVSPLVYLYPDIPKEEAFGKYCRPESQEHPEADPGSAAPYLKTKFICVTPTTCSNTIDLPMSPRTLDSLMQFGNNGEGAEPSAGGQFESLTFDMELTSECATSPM
Nuclear receptor subfamily 1 group I member 3 (Homo sapiens), sequence (Q14994 whole entry, looked up, the tested form may be a part): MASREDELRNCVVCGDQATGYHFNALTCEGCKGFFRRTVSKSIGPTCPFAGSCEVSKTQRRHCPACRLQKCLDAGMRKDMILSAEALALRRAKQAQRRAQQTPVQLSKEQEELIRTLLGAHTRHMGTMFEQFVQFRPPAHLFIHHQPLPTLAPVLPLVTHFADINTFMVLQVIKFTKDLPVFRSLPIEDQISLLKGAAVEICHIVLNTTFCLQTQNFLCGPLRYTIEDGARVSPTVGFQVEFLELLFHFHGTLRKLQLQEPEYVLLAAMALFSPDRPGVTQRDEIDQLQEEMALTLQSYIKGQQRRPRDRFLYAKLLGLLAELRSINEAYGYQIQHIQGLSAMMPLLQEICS

In general, AC50 refers to the midpoint of the concentration-response curve, whichever way the signal moves. With `CC(C)COC(=O)C=Cc1ccccc1`, the outcome in [1], in assay [3], in [4], in assay [5], in assay [6] and in assay [7] was inactive. Moreover, the call in assay [8], in assay [9], in assay [10], in [12] and in [13] was inactive. Further, the AC50 in assay [2] is 27.2 µM (active); in [11], 71.6 µM (active).

As to `O=[N+]([O-])C1(Br)COCOC1`, the molecule was called inactive in assay [1], in assay [2], in assay [3], in [6], in [14] and in assay [7]. Further, the molecule was called inactive in assay [15], in [11], in [16], in assay [17] and in assay [13]. Moreover, the AC50 was 51.9 µM (active) in [4], 50.2 µM (active) in assay [5], 55.7 µM (active) in [8] and 53.1 µM (active) in assay [12].

As to `CC(C)(C)c1ccc(OC(=O)c2ccccc2O)cc1`, the molecule was called inactive in [1], in assay [3], in assay [4], in assay [5], in assay [6] and in assay [7]. The call in [8], in assay [9], in assay [10], in assay [15], in [18] and in assay [12] was inactive. Further, the results for the AC50 in assay [2] and in assay [11] were 15.3 µM (active) and 6.14 µM (active), respectively.

As to `COc1ccc2nc(N)sc2c1`, the molecule was classed as inactive in assay [1], in [2], in assay [3], in assay [4], in assay [6] and in [14]. Moreover, the molecule was classed as inactive in [7], in assay [8], in assay [9], in [10], in assay [15] and in assay [11]. Moreover, the molecule was classed as inactive in [12].

As to `Cc1cc(=O)n(-c2ccccc2)n1C`, the outcome in [1], in assay [2], in [3], in [4], in assay [5] and in [7] was inactive. The molecule was classed as inactive in assay [8], in assay [9], in [10], in assay [15], in [11] and in assay [16]. Further, the result in assay [12] and in [17] was inactive.
